The source of these data is PubChem BioAssay (EPA / NIEHS).

The source made the active and inactive calls. How the source made its calls: active means hit-call score of the fitted dose curve at least 0.9, where 1 is the maximum; inactive means score below 0.9.

Experiment [1] is described as follows: ATG_CRE_CIS: Attagene CIS-FACTORIAL HepG2 Assay for human cAMP Responsive Element (CRE) binding protein 3 (AID 2282926). The note with it: HepG2 CRE cis-reporter, Attagene multiplexed mRNA; actives raise or lower the signal. The essentials: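 Liver-derived HepG2, transfected with a CRE-containing reporter panel, exposed 24 h; transcript levels sized and quantified by capillary electrophoresis of labelled amplicons; signal changes either way referenced to vehicle.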

Experiment [2] concerns the target CCAAT/enhancer-binding protein beta (Homo sapiens) (UniProt P17676). Briefly: ATG_C_EBP_CIS: Attagene CIS-FACTORIAL HepG2 Assay for human CCAAT/Enhancer Binding Protein (C/EBP) beta (AID 2282927). The note with it: HepG2 Attagene cis-factorial transcription factor reporter; actives raise or lower the signal. The essentials: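 Transiently transfected HepG2 (MRTU library, endogenous TF-driven promoters); 24 h dosing; total RNA → oligo(dT) RT → PCR → 6-FAM primer extension → HpaI digest → CE; fit bidirectionally vs DMSO.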

A short description of experiment [3]: ATG_CMV_CIS: Attagene CIS-FACTORIAL HepG2 Assay for human CMV (Internal Marker) (AID 2282928).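 Further: endpoint acts as a background internal control marker rather than a target.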 The note with it: HepG2 CMV promoter reporter, transcription factor profiling; actives raise or lower the signal. The method, boiled down: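 Reporter transcripts from transfected HepG2 cells are isolated after 24 h of chemical dosing, reverse-transcribed and amplified. Fragments labeled with 6-FAM are cut with HpaI and quantified by capillary electrophoresis; DMSO defines baseline.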

Experiment [4] can be described thus: ATG_DR4_LXR_CIS: Attagene CIS-FACTORIAL HepG2 Assay for human Liver X Receptor (LXR), DR4 submotif (AID 2282929). The note with it: HepG2 Attagene DR4 cis-reporter, mRNA transcription; actives raise or lower the signal. The method, boiled down: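 Readout: reporter transcript fluorescence after RT-PCR and capillary electrophoresis, fitted bidirectionally against DMSO controls. Human HepG2 liver cells carried transiently transfected multiplexed reporter constructs; endogenous transcription factor activity measured 24 h post-dosing.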

Experiment [5] concerns the target Aryl hydrocarbon receptor (Homo sapiens) (UniProt P35869). Briefly: ATG_Ahr_CIS: Attagene CIS-FACTORIAL HepG2 Assay for human Aryl Hydrocarbon Receptor (Ahr) (AID 2282930). The note with it: HepG2 AhR cis-factorial reporter transcription; actives raise or lower the signal. The essentials: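 Read-out: reporter mRNA quantified by RT-PCR with fluorescent primer extension and capillary electrophoresis. Human HepG2 liver cells carried transfected cis-promoter reporter units and were exposed to chemical for 24 h; gain or loss fitted relative to DMSO.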

Experiment [6] in a line: ATG_AP_1_CIS: Attagene CIS-FACTORIAL HepG2 Assay for human Activator Protein 1 (AP-1) (AID 2282931). The note with it: HepG2 Attagene cis-factorial AP-1 reporter mRNA; actives raise or lower the signal. The essentials:
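Reporter transcripts were measured 24 h after dosing by RT-PCR and capillary electrophoresis of fluorescent fragments. Cells: HepG2 carrying transfected cis-regulated reporter constructs reading endogenous factor activity. Gain or loss fitted against DMSO.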

Experiment [7] in a line: ATG_AP_2_CIS: Attagene CIS-FACTORIAL HepG2 Assay for human Activator Protein 2 (AP-2) (AID 2282932). The note with it: HepG2 AP-2 cis-reporter, Attagene transcription factor profiling; actives raise or lower the signal. The method, boiled down:
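Liver-derived HepG2 line, cis-reporter system measuring endogenous factors; 24 h dosing; reporter mRNA detected by fluorescent RT-PCR and capillary electrophoresis.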

The nature of experiment [8]: ATG_BRE_CIS: Attagene CIS-FACTORIAL HepG2 Assay for human Bone Morphogenetic Protein (BMP) Response Element (BRE) (AID 2282933). The note with it: HepG2 BMP response element reporter, Attagene transcription factor profiling; actives raise or lower the signal. The method, boiled down: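 Fluorescence-labelled reporter cDNA fragments, separated by capillary electrophoresis, gave the signal for this component of a 52-readout multiplex. HepG2 cells were transfected, exposed to chemicals for 24 h, and compared with DMSO using bidirectional fitting.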

Experiment [9] concerns the target Transcription factor E2F1 (Homo sapiens) (UniProt Q01094). Description: ATG_E2F_CIS: Attagene CIS-FACTORIAL HepG2 Assay for human E2F Transcription Factor 1 (AID 2282935). The note with it: HepG2 Attagene cis-reporter, E2F reporter RNA transcripts; actives raise or lower the signal. The essentials:
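Liver-derived HepG2 cells expressing transfected promoter-driven reporter units received test chemical for 24 hours. Signal gains or losses were fitted bidirectionally against DMSO.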

A short description of experiment [10]: ATG_M_61_CIS: Attagene CIS-FACTORIAL HepG2 Assay for M61 Transcription Factor (Internal Marker) (AID 2282937). The note with it: HepG2 Attagene CIS-FACTORIAL M61 internal marker reporter; actives raise or lower the signal. The essentials:
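Readout: fluorescent reporter mRNA fragments resolved by capillary electrophoresis after RT-PCR. Transiently transfected human HepG2 cells carried MRTU constructs reporting endogenous TF activity; 24 h chemical exposure; gain or loss of signal fitted relative to DMSO.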

Experiment [11] in a line: ATG_EGR_CIS: Attagene CIS-FACTORIAL HepG2 Assay for human Early Growth Response 1 (EGR1) (AID 2282938). The note with it: HepG2 Attagene CIS-FACTORIAL EGR reporter mRNA; actives raise or lower the signal. The method, boiled down: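 Read-out: fluorescent reporter-mRNA fragments resolved by capillary electrophoresis after RT-PCR, 24 h post-dose in transiently transfected HepG2. Endogenous transcription-factor activity reported via cis-element-regulated reporter units; gain or loss fitted relative to DMSO.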

A short description of experiment [12]: ATG_M_19_CIS: Attagene CIS-FACTORIAL HepG2 Assay for M19 Transcription Factor (Internal Marker) (AID 2282939). The note with it: HepG2 Attagene CIS-FACTORIAL M19 internal marker reporter; actives raise or lower the signal. The method, boiled down: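 HepG2, MRTU transient transfection, 24 h dosing. Total RNA → RT-PCR → 6-FAM primer extension → HpaI digest → CE fluorescence. Bidirectional curve fit, DMSO negative control.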

Experiment [13] in a line: ATG_Ets_CIS: Attagene CIS-FACTORIAL HepG2 Assay for human Erythroblast Transformation Specific (ETS) (AID 2282941). The note with it: HepG2 ETS cis-reporter transcription, actives raise or lower the signal. The essentials: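 Bidirectional fit versus DMSO of reporter mRNA signal, detected by RT-PCR and capillary electrophoresis in HepG2 cells transiently transfected with cis-element reporters and dosed 24 h.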

Experiment [14] addresses Hepatocyte nuclear factor 3-beta (Homo sapiens) (UniProt Q9Y261). Description: ATG_FoxA2_CIS: Attagene CIS-FACTORIAL HepG2 Assay for human Forkhead box A2 (FOXA2) (AID 2282942). The note with it: HepG2 cis-reporter transcription factor activity, 24 h; actives raise or lower the signal. The essentials:
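Readout: fluorescent reporter transcripts resolved by capillary electrophoresis after RT-PCR. Transiently transfected HepG2, 24 h compound exposure, endogenous TF activity at cis promoter elements. Gain or loss of signal fitted relative to DMSO.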

Experiment [15] is described as follows: ATG_FoxO_CIS: Attagene CIS-FACTORIAL HepG2 Assay for human Forkhead box O (FoxO) (AID 2282943). The note with it: HepG2 Attagene cis-reporter, FoxO element, mRNA; actives raise or lower the signal. The method, boiled down: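 Read-out: fluorescence of 6-FAM-labelled reporter cDNA fragments resolved by capillary electrophoresis. Transiently transfected HepG2 cells were dosed for 24 h; activity fitted in both directions relative to DMSO controls.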

The nature of experiment [16]: ATG_GATA_CIS: Attagene CIS-FACTORIAL HepG2 Assay for human GATA Binding Protein (AID 2282944). The note with it: HepG2 GATA cis-element reporter, Attagene multiplex mRNA; actives raise or lower the signal. The method, boiled down:
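Cells: HepG2, transiently transfected with cis-regulated reporter transcription units. Exposure: 24 h. Detection: RT-PCR plus capillary electrophoresis of FAM-labeled fragments. Analysis: bidirectional, DMSO as baseline.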

Experiment [17] can be described thus: ATG_GLI_CIS: Attagene CIS-FACTORIAL HepG2 Assay for human Zinc Finger Protein GLI1 (AID 2282945). The note with it: HepG2, Attagene cis-factorial reporter mRNA, GLI element; actives raise or lower the signal. The method, boiled down:
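Transiently transfected HepG2 cells report endogenous transcription factor activity via cis-element-driven reporter units. After 24 h compound exposure, reporter mRNA was measured by RT-PCR with capillary electrophoresis; bidirectional fitting against DMSO baseline.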

For experiment [18], the target named is Bile acid receptor (Homo sapiens) (UniProt Q96RI1). Briefly: ATG_IR1_CIS: Attagene CIS-FACTORIAL HepG2 Assay for human Nuclear Receptor Subfamily 1 Group H Member 4 (NR1H4), IR1 submotif (AID 2282946). The note with it: IR1 reporter transcription, actives raise or lower the signal. The essentials: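 Fluorescence of capillary-separated, HpaI-digested RT-PCR reporter products gave IR1-element mRNA induction in HepG2 cells 24 h after dosing. Endogenous transcription factors drove the cis-regulated reporters; activity was fitted bidirectionally against DMSO.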
Chain of Bile acid receptor (Homo sapiens) (Q96RI1 whole entry, looked up): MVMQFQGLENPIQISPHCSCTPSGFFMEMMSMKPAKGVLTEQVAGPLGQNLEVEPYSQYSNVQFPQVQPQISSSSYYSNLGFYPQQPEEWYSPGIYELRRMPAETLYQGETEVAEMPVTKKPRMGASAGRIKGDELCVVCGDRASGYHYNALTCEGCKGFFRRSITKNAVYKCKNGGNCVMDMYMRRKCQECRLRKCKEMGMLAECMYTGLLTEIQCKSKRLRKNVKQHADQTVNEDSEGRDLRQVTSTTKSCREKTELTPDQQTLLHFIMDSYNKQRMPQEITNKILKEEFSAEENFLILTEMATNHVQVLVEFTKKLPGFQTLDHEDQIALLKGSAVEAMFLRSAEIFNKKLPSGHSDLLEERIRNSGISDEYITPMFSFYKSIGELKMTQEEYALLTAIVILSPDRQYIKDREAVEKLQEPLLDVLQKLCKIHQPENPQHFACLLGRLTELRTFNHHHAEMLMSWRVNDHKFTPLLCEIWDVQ

Experiment [19] deals with Retinoic acid receptor alpha (Homo sapiens) (UniProt P10276). Briefly: ATG_DR5_RAR_CIS: Attagene CIS-FACTORIAL HepG2 Assay for human Retinoic Acid Receptor Alpha (RARE), DR5 submotif (AID 2282934).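 On AC50: reporter responds to endogenous RAR alpha beta and gamma in HepG2 not RARA alone.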 The note with it: HepG2 Attagene cis-factorial RARE DR5 reporter, mRNA; actives raise or lower the signal. The essentials:
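Read-out: DR5-driven reporter transcript measured by RT-PCR, 6-FAM primer extension, HpaI digest and capillary electrophoresis. Human HepG2 liver cells carry transiently transfected cis-element reporter constructs; dosing lasts 24 h. Gain or loss of signal fitted against DMSO baseline.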

Chain of CCAAT/enhancer-binding protein beta (Homo sapiens) (P17676 whole entry, looked up): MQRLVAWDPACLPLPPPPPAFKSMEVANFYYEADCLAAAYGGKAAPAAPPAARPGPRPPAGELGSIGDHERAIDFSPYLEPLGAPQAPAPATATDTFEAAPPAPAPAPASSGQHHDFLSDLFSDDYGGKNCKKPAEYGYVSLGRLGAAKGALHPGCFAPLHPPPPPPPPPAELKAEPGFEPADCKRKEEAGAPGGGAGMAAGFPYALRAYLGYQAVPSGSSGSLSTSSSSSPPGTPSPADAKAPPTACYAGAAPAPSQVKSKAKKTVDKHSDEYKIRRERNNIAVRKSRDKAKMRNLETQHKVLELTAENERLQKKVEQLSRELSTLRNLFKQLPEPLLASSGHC
Chain of Hepatocyte nuclear factor 3-beta (Homo sapiens) (Q9Y261 whole entry, looked up): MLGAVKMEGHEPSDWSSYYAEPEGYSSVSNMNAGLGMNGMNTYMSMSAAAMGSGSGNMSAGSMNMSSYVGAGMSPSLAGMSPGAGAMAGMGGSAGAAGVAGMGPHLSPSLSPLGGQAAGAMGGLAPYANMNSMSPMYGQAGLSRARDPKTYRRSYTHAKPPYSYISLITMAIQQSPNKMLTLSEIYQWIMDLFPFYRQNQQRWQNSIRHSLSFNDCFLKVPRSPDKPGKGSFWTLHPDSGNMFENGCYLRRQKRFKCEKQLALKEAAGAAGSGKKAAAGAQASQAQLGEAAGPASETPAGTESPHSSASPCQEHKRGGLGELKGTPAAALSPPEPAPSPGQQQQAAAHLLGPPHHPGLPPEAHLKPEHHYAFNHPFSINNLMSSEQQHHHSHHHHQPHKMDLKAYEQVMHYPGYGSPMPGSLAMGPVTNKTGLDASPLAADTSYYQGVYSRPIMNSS
Chain of Transcription factor E2F1 (Homo sapiens) (Q01094 whole entry, looked up): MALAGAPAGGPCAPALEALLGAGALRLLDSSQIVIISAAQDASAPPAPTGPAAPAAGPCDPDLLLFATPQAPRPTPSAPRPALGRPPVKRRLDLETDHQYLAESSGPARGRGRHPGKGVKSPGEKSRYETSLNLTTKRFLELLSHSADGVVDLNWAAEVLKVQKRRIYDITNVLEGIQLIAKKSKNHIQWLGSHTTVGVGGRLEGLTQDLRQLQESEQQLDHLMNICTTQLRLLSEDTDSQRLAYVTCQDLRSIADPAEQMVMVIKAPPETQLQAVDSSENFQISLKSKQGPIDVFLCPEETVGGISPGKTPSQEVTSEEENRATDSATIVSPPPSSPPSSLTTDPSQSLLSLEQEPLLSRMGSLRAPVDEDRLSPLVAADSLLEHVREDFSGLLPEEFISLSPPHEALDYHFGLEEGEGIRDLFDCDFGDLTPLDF
Chain of Retinoic acid receptor alpha (Homo sapiens) (P10276 whole entry, looked up): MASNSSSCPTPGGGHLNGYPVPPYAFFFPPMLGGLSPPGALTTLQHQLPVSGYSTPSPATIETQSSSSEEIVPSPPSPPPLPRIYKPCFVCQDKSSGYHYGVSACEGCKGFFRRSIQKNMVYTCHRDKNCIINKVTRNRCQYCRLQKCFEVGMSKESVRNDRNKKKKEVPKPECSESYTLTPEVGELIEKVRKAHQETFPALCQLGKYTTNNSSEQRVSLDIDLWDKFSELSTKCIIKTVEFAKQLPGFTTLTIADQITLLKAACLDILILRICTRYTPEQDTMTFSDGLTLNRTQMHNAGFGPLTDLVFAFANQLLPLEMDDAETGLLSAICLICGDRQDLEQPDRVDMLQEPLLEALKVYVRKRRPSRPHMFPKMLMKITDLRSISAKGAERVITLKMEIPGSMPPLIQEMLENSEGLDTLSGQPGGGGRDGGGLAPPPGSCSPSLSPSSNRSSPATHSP
Chain of Aryl hydrocarbon receptor (Homo sapiens) (P35869 whole entry, looked up): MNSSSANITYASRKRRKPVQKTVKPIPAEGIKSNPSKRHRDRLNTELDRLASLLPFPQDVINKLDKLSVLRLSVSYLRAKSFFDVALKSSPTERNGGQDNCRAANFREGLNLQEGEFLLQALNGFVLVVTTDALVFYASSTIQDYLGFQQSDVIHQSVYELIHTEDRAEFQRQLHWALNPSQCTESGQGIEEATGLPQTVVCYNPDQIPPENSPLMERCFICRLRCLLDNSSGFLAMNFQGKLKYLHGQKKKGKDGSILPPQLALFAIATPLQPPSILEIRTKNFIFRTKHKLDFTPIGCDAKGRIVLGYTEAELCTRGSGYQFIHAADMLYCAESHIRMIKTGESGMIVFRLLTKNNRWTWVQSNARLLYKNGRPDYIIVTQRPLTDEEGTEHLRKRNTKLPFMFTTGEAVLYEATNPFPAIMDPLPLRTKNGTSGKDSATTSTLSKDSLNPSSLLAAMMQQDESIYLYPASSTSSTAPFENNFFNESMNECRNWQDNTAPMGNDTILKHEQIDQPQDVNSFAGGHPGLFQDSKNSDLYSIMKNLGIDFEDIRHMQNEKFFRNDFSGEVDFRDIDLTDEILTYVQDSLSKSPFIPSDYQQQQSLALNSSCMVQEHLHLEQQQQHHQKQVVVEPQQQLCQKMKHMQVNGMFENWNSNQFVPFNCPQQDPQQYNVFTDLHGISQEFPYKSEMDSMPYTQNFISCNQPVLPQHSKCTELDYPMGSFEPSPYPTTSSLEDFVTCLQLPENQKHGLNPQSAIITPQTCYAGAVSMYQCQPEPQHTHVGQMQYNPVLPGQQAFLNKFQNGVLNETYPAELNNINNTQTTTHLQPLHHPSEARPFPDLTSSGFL

Consider `CC1(C(=O)Nc2ccc(O)c(Cl)c2Cl)CCCCC1`, for which the AC50 (in general, the concentration at which the activity in the assay is half-maximal) in [1] is 10 µM (active); in experiment [6], 30 µM (active); in experiment [8], 39.3 µM (active); in experiment [11], 32.2 µM (active). Besides, the result in experiment [2], in [3], in experiment [4], in experiment [5], in [7] and in experiment [9] was inactive. Besides, the compound was classed as inactive in experiment [10], in experiment [12], in experiment [13], in experiment [14], in experiment [15] and in experiment [16]. The result in experiment [17] and in [18] was inactive.

In the case of `Cc1cc(C2CC2)nc(Nc2ccccc2)n1`, the AC50 in experiment [1] is 18 µM (active); in experiment [3] it was 13.1 µM (active); in experiment [6], 32.2 µM (active); in experiment [8] it was 33.5 µM (active); in experiment [19], 12.3 µM (active); in experiment [11] it was 50 µM (active). Moreover, the AC50 in experiment [14] is 33 µM (active); in experiment [15] it was 50 µM (active). For the same compound, the result in [2], in experiment [4], in experiment [7], in experiment [9], in [10] and in experiment [12] was inactive. Besides, the outcome in experiment [13], in [16], in experiment [17] and in [18] was inactive.

As to `CCOP(=O)(SC(C)CC)N1CCSC1=O` (stereo not drawn), the result in experiment [1], in experiment [2], in experiment [3], in experiment [4], in experiment [5] and in experiment [6] was inactive. Also, the compound was classed as inactive in [7], in [8], in experiment [19], in experiment [9], in [10] and in [11]. The compound was classed as inactive in experiment [12], in [13], in experiment [14], in experiment [15] and in experiment [17].
